Results on six compounds are retold here after PubChem BioAssay (Tox21).

Several values for one entry are separate records, joined by “and”; a condition that tells them apart may be missing. Equal entries are not always repeated. Results filed as inconclusive are left out. Some structures have more than one record in an assay (separate samples or runs), and their calls can disagree. Activity calls are given as the source filed them. Unless noted, calls come from the whole dose curve; as a rule, active = well fitted curve in the direction sought with a large enough effect in the repeat runs; inconclusive = weak or mixed curves; inactive = no such curve, though single readings can be large; an effect the other way counts as inactive or inconclusive.

Assay [1] is described as follows: Caspase-3/7 induction in HepG2 cells by small molecules, qHTS assay (AID 1346978). Note: nearly all actives have a fitted effect of over 15% in size. The procedure, abridged:
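Wild-type HepG2 cells, 2,000/well, settled 5 hr at 37 C and 5% CO2, then compound-treated for 17 hr; caspase-3/7 activity read by luminescent Caspase-Glo 3/7 after 30 min at room temperature.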
A general note: qHTS replaces the single test concentration by a dilution series.

Assay [2] can be described thus: Caspase-3/7 induction in CHO-K1 cells by small molecules, qHTS cell viability counter screen (AID 1346979). Note: nearly all actives have a fitted effect of over 35% in size. The procedure, abridged: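 Seeding: 1,500 CHO-K1 cells/well. Rest: 5hr, 37C. Treatment: compounds in DMSO, 16hr. Read: CellTiter-Fluor, 1hr, fluorescence.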
Assay [3] is described as follows: Caspase-3/7 induction in CHO-K1 cells by small molecules, qHTS assay (AID 1346980). Note: nearly all actives have a fitted effect of over 15% in size. The procedure, abridged:
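Wild-type CHO-K1 cells exposed to compounds for 17hr at 37 C, 5% CO2. Caspase-3/7 activity then measured by Caspase-Glo 3/7 luminescence after 30min at room temperature.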

A short description of assay [4]: Caspase-3/7 induction in HepG2 cells by small molecules, qHTS cell viability counter screen (AID 1346981). Note: series mostly up to about 92 µM; nearly all actives have a fitted effect of over 30% in size. The gist of the method: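 Wild-type HepG2 cells, 2,000/well, settled 5 hr at 37 C, 5% CO2 before compound addition. Viability read by CellTiter-Fluor fluorescence, reagent added after 16 hr compound exposure, then 1 hr at 37C, in the same wells as the caspase read.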

In assay [5] the target is Nuclear receptor subfamily 1 group I member 2 (Homo sapiens) (UniProt O75469). The assay is described as follows: Human pregnane X receptor (PXR) small molecule agonists, qHTS assay (AID 1346982). Note: nearly all actives have a fitted effect of over 35% in size. Note: potency is the fitted concentration of half-maximal effect. The procedure, abridged: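 PXR-Luc HepG2 reporter cells (CYP3A4-driven luciferase) in 5% charcoal-stripped FBS medium, plated 5 h before compound addition, then treated 24 h at 37C. Luciferase read by ONE-Glo luminescence after 30 min at room temperature.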
Sequence of Nuclear receptor subfamily 1 group I member 2 (Homo sapiens) (O75469 whole entry, looked up): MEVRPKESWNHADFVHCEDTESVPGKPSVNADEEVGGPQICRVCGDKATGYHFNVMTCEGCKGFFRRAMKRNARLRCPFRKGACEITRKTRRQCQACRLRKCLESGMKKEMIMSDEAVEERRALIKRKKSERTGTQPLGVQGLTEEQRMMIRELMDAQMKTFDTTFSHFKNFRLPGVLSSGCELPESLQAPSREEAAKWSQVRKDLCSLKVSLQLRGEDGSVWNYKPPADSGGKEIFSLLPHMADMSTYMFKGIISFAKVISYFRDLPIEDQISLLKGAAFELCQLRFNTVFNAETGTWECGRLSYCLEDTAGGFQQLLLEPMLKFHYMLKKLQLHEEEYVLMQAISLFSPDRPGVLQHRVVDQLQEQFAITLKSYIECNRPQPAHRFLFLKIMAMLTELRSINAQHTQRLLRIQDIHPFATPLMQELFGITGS

The target of assay [6] is Acetylcholinesterase (Homo sapiens) (UniProt P22303). The assay can be described thus: Acetylcholinesterase (AChE) small molecule antagonists: enzyme-based qHTS assay (AID 1347397; calls by dose curve; note: nearly all actives have a fitted effect of over 55% in size; note: potency is the fitted concentration of half-maximal effect). Conditions: Potency: AChE enzyme activity inhibition. The gist of the method:
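Recombinant human AChE (50 mU/mL) preincubated with compound 30 min at room temperature; acetylthiocholine plus DTNB then added, and thiocholine formation read colorimetrically after 10 min at room temperature. DMSO served as vehicle control.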

Assay [7] shares this target. The assay can be described thus: Acetylcholinesterase (AChE) small molecule antagonists: fluorescence cell-based qHTS assay (AID 1347398; calls by dose curve; note: nearly all actives have a fitted effect of over 50% in size; note: potency is the fitted concentration of half-maximal effect). Conditions: Potency: AChE activity. The procedure, abridged: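 SH-SY5Y cells (2000/well), attached overnight, incubated with compound 30 min at 37 C. Acetylthiocholine plus Thiolite Green then added for 40 min at room temperature. Thiocholine fluorescence (Ex/Em 490/520 nm) reports cellular AChE activity.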

Assay [8] has as its target Cytochrome P450 2D6 (Homo sapiens) (UniProt P10635). The assay can be described thus: Cytochrome P450 Family 2 Subfamily D Member 6 (CYP2D6) small molecule antagonists: luciferase reporter qHTS assay (AID 1671196). Note: nearly all actives have a fitted effect of over 50% in size. Note: potency is the fitted concentration of half-maximal effect. The gist of the method: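 Cell-free P450-Glo system: CYP2D6 with proluciferin substrate was pre-incubated with compound for 10 min, then reacted with NADPH regeneration for 1 h at room temperature. Luciferin product was detected after 20 min, and data were reported as relative luminescence units.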
In general terms: In a reporter assay the amount or activity of a reporter protein is the signal.

Assay [9] deals with Cytochrome P450 2C19 (Homo sapiens) (UniProt P33261). The assay can be described thus: Cytochrome P450 Family 2 Subfamily C Member 19 (CYP2C19) small molecule antagonists: luciferase reporter qHTS assay (AID 1671197). Note: nearly all actives have a fitted effect of over 65% in size. Note: potency is the fitted concentration of half-maximal effect. The procedure, abridged: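 CYP2C19 P450-Glo, 1536-well qHTS. Cpd + enzyme/proluciferin substrate 10 min RT; + NADPH regen, 37C 1 h; stop with luciferin detection reagent, 20 min RT, luminescence (RLU). Pos ctrl ketoconazole.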
Sequence of Cytochrome P450 2C19 (Homo sapiens) (P33261 whole entry, looked up): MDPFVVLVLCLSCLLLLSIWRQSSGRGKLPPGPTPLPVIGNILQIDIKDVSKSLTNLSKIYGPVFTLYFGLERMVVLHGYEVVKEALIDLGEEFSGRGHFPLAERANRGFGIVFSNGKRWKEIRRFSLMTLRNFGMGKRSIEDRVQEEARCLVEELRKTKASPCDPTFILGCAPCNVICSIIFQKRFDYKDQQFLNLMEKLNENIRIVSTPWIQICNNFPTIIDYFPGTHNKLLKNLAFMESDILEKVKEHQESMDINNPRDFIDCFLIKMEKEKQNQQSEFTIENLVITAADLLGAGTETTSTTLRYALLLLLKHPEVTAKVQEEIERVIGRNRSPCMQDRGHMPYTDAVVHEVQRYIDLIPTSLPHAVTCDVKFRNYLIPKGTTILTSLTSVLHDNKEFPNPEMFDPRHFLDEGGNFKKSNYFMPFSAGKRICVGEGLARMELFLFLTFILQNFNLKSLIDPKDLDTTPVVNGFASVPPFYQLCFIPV

Assay [10] has as its target Cytochrome P450 2C9 (Homo sapiens) (UniProt P11712). The assay is described as follows: Cytochrome P450 Family 2 Subfamily C Member 9 (CYP2C9) small molecule antagonists: luciferase reporter qHTS assay (AID 1671198). Note: nearly all actives have a fitted effect of over 50% in size. Note: potency is the fitted concentration of half-maximal effect. The procedure, abridged:
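P450-Glo proluciferin substrate with CYP2C9 enzyme; 10 min RT preincubation, then NADPH regeneration 1 h at 37C; luciferin detection reagent 20 min RT, luminescence in relative luminescence units.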

The target in assay [11] is Cytochrome P450 1A2 (Homo sapiens) (UniProt P05177). The assay is described as follows: Cytochrome P450 Family 1 Subfamily A Member 2 (CYP1A2) small molecule antagonists: luciferase reporter qHTS assay (AID 1671199). Note: nearly all actives have a fitted effect of over 50% in size. Note: potency is the fitted concentration of half-maximal effect. The procedure, abridged: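 P450-Glo CYP1A2 enzyme–proluciferin substrate mix with compound 10 min at room temperature, then NADPH regeneration 1 h at room temperature. Luciferin detection reagent added, luminescence read after 20 min; furafylline positive control.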
Sequence of Cytochrome P450 1A2 (Homo sapiens) (P05177 whole entry, looked up): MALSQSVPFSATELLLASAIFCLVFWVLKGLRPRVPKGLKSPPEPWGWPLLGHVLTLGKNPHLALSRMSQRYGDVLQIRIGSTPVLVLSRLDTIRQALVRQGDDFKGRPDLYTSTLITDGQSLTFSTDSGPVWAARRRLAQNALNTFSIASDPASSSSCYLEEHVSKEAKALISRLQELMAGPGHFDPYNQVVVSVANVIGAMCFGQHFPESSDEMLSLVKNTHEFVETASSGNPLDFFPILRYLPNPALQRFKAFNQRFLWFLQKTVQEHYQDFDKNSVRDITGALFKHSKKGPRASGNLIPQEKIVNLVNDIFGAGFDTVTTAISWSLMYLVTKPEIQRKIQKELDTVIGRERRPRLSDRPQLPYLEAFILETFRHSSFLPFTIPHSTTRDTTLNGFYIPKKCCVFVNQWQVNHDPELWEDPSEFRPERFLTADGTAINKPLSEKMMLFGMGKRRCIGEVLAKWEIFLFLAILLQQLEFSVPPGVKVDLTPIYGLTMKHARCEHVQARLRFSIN

Assay [12] deals with Voltage-gated inwardly rectifying potassium channel KCNH2 (Homo sapiens) (UniProt Q12809). The assay is described as follows: Human Ether-a-go-go-Related Gene (hERG) channel small molecule antagonists: fluorescence cell-based qHTS assay (AID 1671200). Note: nearly all actives have a fitted effect of over 50% in size. Note: potency is the fitted concentration of half-maximal effect. The procedure, abridged:
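First, 1000 cells per well are seeded and cultured overnight at 37 C. Next, FluxOR II dye is loaded for 1 h at room temperature, protected from light. After 10 more minutes, stimulus is added and fluorescence is read.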
(In general: The hERG channel carries a current that helps repolarise heart muscle cells.)

Assay [13] concerns the target Cytochrome P450 3A4 (Homo sapiens) (UniProt P08684). The assay is described as follows: Cytochrome P450 Family 3 Subfamily A Member 4 (CYP3A4) small molecule antagonists: luciferase reporter qHTS assay (AID 1671201). The procedure, abridged:
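Enzyme and proluciferin substrate are mixed with test chemicals for 10 min, then NADPH regeneration system drives turnover for 1 h at room temperature. A detection reagent halts the reaction; luminescence after 20 min gives relative activity.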

The target in assay [14] is Nuclear receptor subfamily 1 group I member 2 (Rattus norvegicus) (UniProt Q9R1A7). The assay is described as follows: Rat pregnane X receptor (rPXR) activation by small molecules, qHTS assay (AID 1346983). Note: nearly all actives have a fitted effect of over 20% in size. Conditions: rPXR luciferase reporter cells, One-Glo luminescence, 24 h; stronger effect = higher value. The procedure, abridged: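 Cell-based rPXR activation assay: rPXR cells, 2,000 per well, rested 5hr at 37 C, then exposed to compounds in DMSO for 24 hr at 37 C. Luciferase activity read by One-Glo luminescence after 30 min at room temperature.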

The target of assay [15] is Nuclear receptor subfamily 1 group I member 2 (Homo sapiens) (UniProt O75469). The assay can be described thus: CYP3A4 induction through human pregnane X receptor (PXR) by small molecules, qHTS assay (AID 1346984). Note: nearly all actives have a fitted effect of over 40% in size. The gist of the method: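 DPX-2 HepG2 cells carrying a PXR response element and CYP3A4-promoter luciferase construct, treated with compounds 24 hr at 37C. Then P450-Glo CYP3A4 Luciferin-IPA substrate (3uM final) for 3 hr at 37C, One-Glo added, luminescence read.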

For assay [16] the target is unchanged. The assay is described as follows: Human pregnane X receptor (PXR) activation by small molecules, qHTS assay (AID 1346985). Note: nearly all actives have a fitted effect of over 40% in size. Note: potency is the fitted concentration of half-maximal effect. The procedure, abridged: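 DPX-2 cells (HepG2 co-transfected with a PXR response element and a CYP3A4-promoter luciferase construct) were seeded at 2,000 per well, rested 5 hr at 37C, then exposed to DMSO-dissolved compounds for 24 hr. Activation was read as luciferase luminescence.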
% is set by controls: 0 for no effect and ±100 for the full control effect.

Sequence of Acetylcholinesterase (Homo sapiens) (P22303 whole entry, looked up): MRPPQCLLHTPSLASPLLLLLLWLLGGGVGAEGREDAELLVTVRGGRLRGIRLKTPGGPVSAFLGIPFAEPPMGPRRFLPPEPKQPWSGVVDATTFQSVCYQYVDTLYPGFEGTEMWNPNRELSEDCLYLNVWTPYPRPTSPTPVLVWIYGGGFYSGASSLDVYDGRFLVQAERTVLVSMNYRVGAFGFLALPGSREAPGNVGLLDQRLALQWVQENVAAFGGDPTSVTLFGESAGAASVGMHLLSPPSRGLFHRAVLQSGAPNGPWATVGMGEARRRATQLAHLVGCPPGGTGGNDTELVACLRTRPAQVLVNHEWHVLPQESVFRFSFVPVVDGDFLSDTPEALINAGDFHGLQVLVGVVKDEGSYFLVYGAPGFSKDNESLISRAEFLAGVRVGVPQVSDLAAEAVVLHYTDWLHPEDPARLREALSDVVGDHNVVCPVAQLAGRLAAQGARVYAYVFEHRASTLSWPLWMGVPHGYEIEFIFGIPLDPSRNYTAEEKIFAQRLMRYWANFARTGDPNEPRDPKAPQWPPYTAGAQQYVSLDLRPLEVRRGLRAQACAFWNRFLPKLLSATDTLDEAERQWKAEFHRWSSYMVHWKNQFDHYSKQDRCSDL
Sequence of Voltage-gated inwardly rectifying potassium channel KCNH2 (Homo sapiens) (Q12809 whole entry, looked up): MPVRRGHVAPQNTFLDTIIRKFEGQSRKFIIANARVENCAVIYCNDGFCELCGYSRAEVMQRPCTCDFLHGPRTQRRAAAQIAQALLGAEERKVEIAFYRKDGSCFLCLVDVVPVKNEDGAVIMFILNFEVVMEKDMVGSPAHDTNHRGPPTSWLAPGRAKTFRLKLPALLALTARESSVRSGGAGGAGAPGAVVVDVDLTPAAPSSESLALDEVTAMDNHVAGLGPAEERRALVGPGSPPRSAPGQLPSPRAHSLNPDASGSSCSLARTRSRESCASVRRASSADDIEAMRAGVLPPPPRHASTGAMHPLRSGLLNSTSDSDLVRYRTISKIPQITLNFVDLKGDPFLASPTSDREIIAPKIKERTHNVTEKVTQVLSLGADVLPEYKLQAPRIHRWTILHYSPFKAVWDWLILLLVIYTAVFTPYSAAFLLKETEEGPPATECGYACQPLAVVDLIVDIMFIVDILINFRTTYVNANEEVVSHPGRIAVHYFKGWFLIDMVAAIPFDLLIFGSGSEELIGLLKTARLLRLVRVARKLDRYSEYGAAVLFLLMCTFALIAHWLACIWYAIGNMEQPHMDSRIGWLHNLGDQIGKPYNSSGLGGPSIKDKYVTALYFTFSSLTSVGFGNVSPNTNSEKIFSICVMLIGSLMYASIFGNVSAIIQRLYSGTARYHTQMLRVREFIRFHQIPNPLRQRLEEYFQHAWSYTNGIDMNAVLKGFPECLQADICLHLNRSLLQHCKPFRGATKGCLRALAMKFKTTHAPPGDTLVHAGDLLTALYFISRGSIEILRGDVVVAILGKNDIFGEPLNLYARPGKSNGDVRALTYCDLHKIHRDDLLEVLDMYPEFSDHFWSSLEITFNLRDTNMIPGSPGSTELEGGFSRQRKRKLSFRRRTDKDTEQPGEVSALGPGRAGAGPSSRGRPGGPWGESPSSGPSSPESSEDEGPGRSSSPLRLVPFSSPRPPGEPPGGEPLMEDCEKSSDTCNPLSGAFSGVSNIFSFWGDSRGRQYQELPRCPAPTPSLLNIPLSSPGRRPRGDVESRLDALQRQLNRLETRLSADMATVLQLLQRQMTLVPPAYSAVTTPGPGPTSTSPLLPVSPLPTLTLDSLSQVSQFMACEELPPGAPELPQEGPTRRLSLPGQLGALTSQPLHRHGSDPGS
Sequence of Cytochrome P450 2C9 (Homo sapiens) (P11712 whole entry, looked up): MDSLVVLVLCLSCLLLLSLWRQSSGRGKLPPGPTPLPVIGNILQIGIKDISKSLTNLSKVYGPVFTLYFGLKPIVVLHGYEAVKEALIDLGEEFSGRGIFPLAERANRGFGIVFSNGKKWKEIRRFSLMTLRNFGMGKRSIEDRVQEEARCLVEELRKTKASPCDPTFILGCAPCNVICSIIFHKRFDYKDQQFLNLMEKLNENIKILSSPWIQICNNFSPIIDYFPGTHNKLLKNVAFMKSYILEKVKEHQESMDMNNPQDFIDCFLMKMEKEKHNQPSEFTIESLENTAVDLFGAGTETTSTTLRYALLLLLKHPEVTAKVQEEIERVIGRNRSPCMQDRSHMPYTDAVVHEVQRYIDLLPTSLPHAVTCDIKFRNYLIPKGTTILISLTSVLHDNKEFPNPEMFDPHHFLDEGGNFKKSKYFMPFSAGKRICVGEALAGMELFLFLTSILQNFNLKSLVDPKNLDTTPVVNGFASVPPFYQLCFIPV
Sequence of Cytochrome P450 2D6 (Homo sapiens) (P10635 whole entry, looked up): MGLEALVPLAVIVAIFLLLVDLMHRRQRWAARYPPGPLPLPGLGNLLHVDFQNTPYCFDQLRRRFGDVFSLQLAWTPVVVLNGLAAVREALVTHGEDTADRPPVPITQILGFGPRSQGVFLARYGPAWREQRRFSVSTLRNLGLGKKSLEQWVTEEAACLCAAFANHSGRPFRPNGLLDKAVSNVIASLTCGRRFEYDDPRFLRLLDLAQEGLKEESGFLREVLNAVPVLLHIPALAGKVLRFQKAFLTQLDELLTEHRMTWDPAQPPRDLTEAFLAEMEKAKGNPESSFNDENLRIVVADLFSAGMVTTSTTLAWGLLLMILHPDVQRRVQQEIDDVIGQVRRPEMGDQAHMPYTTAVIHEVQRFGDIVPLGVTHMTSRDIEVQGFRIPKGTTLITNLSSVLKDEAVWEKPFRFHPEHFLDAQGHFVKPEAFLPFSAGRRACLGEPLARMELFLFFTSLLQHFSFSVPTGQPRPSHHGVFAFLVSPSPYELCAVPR
Sequence of Cytochrome P450 3A4 (Homo sapiens) (P08684 whole entry, looked up): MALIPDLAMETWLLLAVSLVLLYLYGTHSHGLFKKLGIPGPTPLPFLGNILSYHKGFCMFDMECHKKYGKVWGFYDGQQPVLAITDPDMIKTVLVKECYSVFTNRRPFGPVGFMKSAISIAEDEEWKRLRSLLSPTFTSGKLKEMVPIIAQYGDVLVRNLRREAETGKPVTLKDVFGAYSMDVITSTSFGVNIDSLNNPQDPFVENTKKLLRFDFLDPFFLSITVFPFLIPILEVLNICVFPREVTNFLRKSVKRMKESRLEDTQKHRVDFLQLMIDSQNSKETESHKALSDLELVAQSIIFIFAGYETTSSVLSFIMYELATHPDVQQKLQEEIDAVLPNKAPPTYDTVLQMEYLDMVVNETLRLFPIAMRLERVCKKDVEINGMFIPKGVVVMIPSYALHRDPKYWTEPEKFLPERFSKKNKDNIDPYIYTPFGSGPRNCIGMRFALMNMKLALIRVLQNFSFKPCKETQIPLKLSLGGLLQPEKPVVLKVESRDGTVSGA

Take `O=C(O)c1nc(Cl)ccc1Cl`: the Potency entry in [1], in assay [2], in assay [3], in [4], in [5] and in assay [6] was “inactive” throughout. Moreover, the Potency entry in [7], in [8], in [9], in [10], in [11] and in assay [12] was “inactive” each time. For the same compound, in [13], the Potency result was “inactive”.
Consider `O=C(O)C(Cl)Cl`, for which the Potency result in assay [1], in assay [2], in [3], in [4], in [5] and in assay [16] was “inactive” each time. Also, the Potency entry in assay [6], in [7], in [9], in [10], in [11] and in assay [12] was “inactive” each time. Besides, the Potency result in assay [13] was “inactive”. Besides, the max activation in [14] is -1.74% (inactive). For the same compound, the compound was called inactive in [15]. Further, the Potency in assay [8] was 29.1 µM (active) and inactive.
Turning to `O=C(O)COc1ccc(Cl)cc1Cl`, the Potency entry in [1], in assay [2], in assay [3], in assay [4], in assay [5] and in assay [6] was “inactive” throughout. In addition, the Potency result in [7], in [12] and in [13] was “inactive” throughout. For the same compound, the Potency entry in assay [8] is “inactive and 35.6 µM (active)”; in [9] it was 70.7 µM (active) and inactive; in [11] it was 31.6 µM (active) and inactive.
For the compound `CCOP(=S)(OCC)Oc1ccc2c(C)c(Cl)c(=O)oc2c1`, the Potency result in assay [1], in assay [2] and in [3] was “inactive” throughout. The Potency in assay [5] was 27.6 µM (active) and 19.3 µM (active) and 23.7 µM (active); in assay [16], 14.1 µM (active); in [6], 40.4 µM (active) and 71 µM (active) and inactive; in assay [7] it was 12.8 µM (active) and 25.2 µM (active) and inactive; in [8] it was 5.08 µM (active) and 15.9 µM (active); in assay [9] it was 321 nM (active) and 50.2 nM (active) and 3.89 µM (active). The Potency was 286 nM (active) and 63.3 nM (active) and 8.71 µM (active) in [10]; 2.86 µM (active) and 4.48 µM (active) and 13.8 µM (active) in assay [11]; 22.1 µM (active) and inactive in assay [12]. Also, the max activation in assay [14] is 9.05% (inactive). Besides, the compound was classed as inactive in assay [15].
On to `Cc1cc(-c2ccc(N)c(C)c2)ccc1N`, for which the Potency entry in [1], in [2], in assay [3], in [4], in assay [6] and in [7] was “inactive” throughout. The Potency result in assay [12] was “inactive”. Further, the Potency in assay [5] is 53.7 µM (active) and 61.8 µM (active); in assay [8], 3.21 µM (active) [middle of 4 runs]; in [9], 6.4 µM (active) [middle of 4 runs]; in [10], 15.9 µM (active) [middle of 4 runs]; in assay [11], 509 nM (active) [middle of 4 runs].
For the compound `O=C(O)CCl`, the Potency entry in assay [1], in [2], in [3], in assay [4], in assay [5] and in assay [6] was “inactive” each time. In addition, the Potency result in assay [7], in assay [8], in assay [9], in [10], in assay [11] and in [12] was “inactive” each time. For the same compound, the Potency entry in assay [13] was “inactive”.
